Six compounds from PubChem BioAssay (EPA / NIEHS) can be followed below.

The nature of experiment [1]: ATG_GLI_CIS: Attagene CIS-FACTORIAL HepG2 Assay for human Zinc Finger Protein GLI1 (AID 2282945). The note with it: HepG2, Attagene cis-factorial reporter mRNA, GLI element; actives raise or lower the signal. In short, it runs like this: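 HepG2 cells transiently transfected with cis-promoter multiplexed reporter units report endogenous transcription factor activity. After 24 h chemical exposure, reporter mRNA was quantified by RT-PCR, 6-FAM labelling, HpaI digestion and capillary electrophoresis, with bidirectional fitting against DMSO.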

Experiment [2] can be described thus: ATG_GRE_CIS: Attagene CIS-FACTORIAL HepG2 Assay for human Glucocorticoid Response Elements (GRE) (AID 2282947). The note with it: HepG2 GRE cis-reporter, Attagene multiplex mRNA; actives raise or lower the signal. In short, it runs like this:
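HepG2, transient cis-reporter transfection, 24 h. Reporter mRNA: RT-PCR then CE, fluorescence. Fit both directions vs DMSO.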

Experiment [3] in a line: ATG_ISRE_CIS: Attagene CIS-FACTORIAL HepG2 Assay for human Interferon Regulatory Factor 1 (IRF1) binding to an Interferon-Stimulated Response Element (ISRE) (AID 2282948). The note with it: HepG2 ISRE cis-reporter (Attagene), mRNA transcription readout; actives raise or lower the signal. An outline of the steps: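 Multiplexed mRNA reporter readout in human liver HepG2 cells: cis-element-driven reporters transfected, compound added for 24 h, transcripts amplified, fluorescently labelled and sized by capillary electrophoresis; curve fitting bidirectional against DMSO.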

Experiment [4] in a line: ATG_M_32_CIS: Attagene CIS-FACTORIAL HepG2 Assay for M32 Transcription Factor (Internal Marker) (AID 2282949).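 Also: background control marker of the multiplexed CIS panel rather than a real target.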 Particulars: HepG2 Attagene cis-factorial M32 reporter, mRNA; actives raise or lower the signal. In short, it runs like this:
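Transient MRTU transfection of HepG2; 24 h compound treatment; TriZol RNA, oligo(dT) RT, reporter PCR, 6-FAM primer extension, HpaI cut, CE. Gain/loss of signal vs DMSO.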

Experiment [5] is described as follows: ATG_M_06_CIS: Attagene CIS-FACTORIAL HepG2 Assay for M06 Transcription Factor (Internal Marker) (AID 2282950). The note with it: HepG2 Attagene CIS-FACTORIAL M06 internal marker reporter; actives raise or lower the signal. In short, it runs like this: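 Steps: transfect HepG2 with multiplexed cis-element reporter constructs; dose chemical 24 h; extract RNA with DNase treatment; reverse-transcribe, PCR-amplify, 6-FAM label, HpaI digest; separate fragments by capillary electrophoresis. Activity fitted both directions versus DMSO.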

Experiment [6] addresses Hypoxia-inducible factor 1-alpha (Homo sapiens) (UniProt Q16665). The experiment in a line: ATG_HIF1a_CIS: Attagene CIS-FACTORIAL HepG2 Assay for human Hypoxia Inducible Factor 1 (HIF1A) (AID 2282951). Particulars: HepG2 Attagene cis-factorial HIF1a reporter transcription; actives raise or lower the signal. In short, it runs like this:
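Measures endogenous transcription-factor activity through cis-regulated reporter mRNA in HepG2. Cells dosed 24 h; transcripts quantified by RT-PCR with 6-FAM-labelled products separated by capillary electrophoresis; DMSO serves as negative control.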

For experiment [7], the target named is Hepatocyte nuclear factor 6 (Homo sapiens) (UniProt Q9UBC0). The experiment in a line: ATG_HNF6_CIS: Attagene CIS-FACTORIAL HepG2 Assay for human Hepatocyte Nuclear Factor 6 (HNF6) (AID 2282952). The note with it: HepG2 Attagene cis-factorial HNF6 reporter transcription; actives raise or lower the signal. An outline of the steps: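 Using cis-element reporters in HepG2 liver cells, the assay tracks endogenous factor-driven transcription 24 h post-dosing. Signal comes from 6-FAM-labelled, HpaI-digested RT-PCR fragments, with gain or loss scored against DMSO.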
Chain of Hepatocyte nuclear factor 6 (Homo sapiens) (Q9UBC0 whole entry, looked up, the tested form may be a part): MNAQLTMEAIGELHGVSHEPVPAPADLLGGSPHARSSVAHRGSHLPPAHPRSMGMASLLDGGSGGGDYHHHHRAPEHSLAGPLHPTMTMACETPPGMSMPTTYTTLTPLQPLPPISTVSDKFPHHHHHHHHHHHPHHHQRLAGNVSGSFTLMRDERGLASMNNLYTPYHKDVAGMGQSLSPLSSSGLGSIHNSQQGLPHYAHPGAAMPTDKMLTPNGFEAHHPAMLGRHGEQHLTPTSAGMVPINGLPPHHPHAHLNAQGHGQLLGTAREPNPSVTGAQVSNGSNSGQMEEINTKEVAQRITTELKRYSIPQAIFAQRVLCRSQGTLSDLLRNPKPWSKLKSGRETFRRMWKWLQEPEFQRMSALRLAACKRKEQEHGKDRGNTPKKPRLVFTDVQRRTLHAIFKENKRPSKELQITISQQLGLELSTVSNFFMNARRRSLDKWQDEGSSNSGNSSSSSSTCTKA

For experiment [8], the target named is Heat shock factor protein 1 (Homo sapiens) (UniProt Q00613). As to the kind of experiment: ATG_HSE_CIS: Attagene CIS-FACTORIAL HepG2 Assay for human Heat Shock Transcription Factor 1 (HSE) (AID 2282953). The note with it: HepG2 HSE cis-reporter, Attagene RNA transcription; actives raise or lower the signal. An outline of the steps:
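Cells were transfected with cis-element-driven reporter constructs, dosed for 24 h, then total RNA was reverse-transcribed and reporter cDNA amplified, FAM-labelled and digested with HpaI. Fragments were resolved by capillary electrophoresis; gain or loss was fitted against DMSO.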

A short description of experiment [9]: ATG_MRE_CIS: Attagene CIS-FACTORIAL HepG2 Assay for human Metal Responsive Element (MRE) (AID 2282954). The note with it: HepG2 MRE cis-reporter transcription, Attagene multiplex; actives raise or lower the signal. In short, it runs like this:
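Readout: capillary electrophoresis of 6-FAM-labelled, HpaI-digested RT-PCR reporter products. System: HepG2 cells carrying transient multiplexed cis reporters, dosed 24 h. Analysis: bidirectional fit, DMSO baseline.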

The nature of experiment [10]: ATG_PBREM_CIS: Attagene CIS-FACTORIAL HepG2 Assay for human Phenobarbital-responsive Enhancer Module (PBREM) (AID 2282955). Particulars: HepG2 PBREM cis-reporter, Attagene multiplexed transcription; actives raise or lower the signal. In short, it runs like this:
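Fluorescence of labelled reporter cDNA fragments, resolved by capillary electrophoresis, gives mRNA induction in transfected HepG2 cells treated for 24 h; DMSO serves as negative control and baseline.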

Experiment [11] concerns the target Paired box protein Pax-6 (Homo sapiens) (UniProt P26367). The experiment in a line: ATG_Pax6_CIS: Attagene CIS-FACTORIAL HepG2 Assay for human Paired Box 6 (PAX6) (AID 2282956). Particulars: HepG2 CIS-FACTORIAL PAX6 reporter transcription, RNA readout; actives raise or lower the signal. In short, it runs like this:
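Fluorescent RT-PCR products separated by capillary electrophoresis report PAX6-linked promoter mRNA in HepG2 cells 24 h post-dose. Curves fitted bidirectionally, DMSO as negative control.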

A short description of experiment [12]: ATG_PPRE_CIS: Attagene CIS-FACTORIAL HepG2 Assay for human Peroxisome Proliferator-activated Response Element (PPRE) (AID 2282958). The note with it: HepG2 PPRE cis-element reporter, Attagene transcription factor profiling; actives raise or lower the signal. An outline of the steps: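 Cells are first transfected transiently with the multiplexed reporter library, then dosed for 24 h. Total RNA is reverse-transcribed, amplified, fluorescently end-labeled and HpaI-cut before capillary electrophoresis; activity is fitted bidirectionally against DMSO controls.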

A short description of experiment [13]: ATG_RORE_CIS: Attagene CIS-FACTORIAL HepG2 Assay for human RAR-related Orphan Receptor Element (RORE) (AID 2282959). Particulars: HepG2 Attagene cis-factorial RORE reporter, mRNA; actives raise or lower the signal. An outline of the steps: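 Cells were HepG2 carrying transfected cis-regulated reporter constructs, dosed for 24 hours. Total RNA was reverse-transcribed and reporter cDNA amplified, fluorescently labeled and sized by capillary electrophoresis. Activity was fitted bidirectionally relative to DMSO.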

Experiment [14] in a line: ATG_Sox_CIS: Attagene CIS-FACTORIAL HepG2 Assay for human SRY-box transcription factor (SOX) (AID 2282960). Particulars: HepG2 Attagene cis-factorial SOX reporter, mRNA; actives raise or lower the signal. An outline of the steps:
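Transient MRTU transfection of HepG2; 24 h compound incubation; TriZol RNA, oligo(dT) RT, PCR, 6-FAM primer extension, HpaI cut, CE. Bidirectional fit, DMSO = baseline.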

The target of experiment [15] is Transcription factor Sp1 (Homo sapiens) (UniProt P08047). The experiment in a line: ATG_Sp1_CIS: Attagene CIS-FACTORIAL HepG2 Assay for human Specificity Protein 1 (Sp1) (AID 2282961). Particulars: HepG2 Sp1 cis-reporter transcription, actives raise or lower the signal. An outline of the steps: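 Endogenous Sp1 activity was gauged in human liver HepG2 cells bearing transfected reporter units under a cis-regulating promoter. After 24 h dosing, reporter mRNA was quantified by RT-PCR with capillary electrophoresis, and activity fitted bidirectionally versus DMSO.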
Chain of Transcription factor Sp1 (Homo sapiens) (P08047 whole entry, looked up): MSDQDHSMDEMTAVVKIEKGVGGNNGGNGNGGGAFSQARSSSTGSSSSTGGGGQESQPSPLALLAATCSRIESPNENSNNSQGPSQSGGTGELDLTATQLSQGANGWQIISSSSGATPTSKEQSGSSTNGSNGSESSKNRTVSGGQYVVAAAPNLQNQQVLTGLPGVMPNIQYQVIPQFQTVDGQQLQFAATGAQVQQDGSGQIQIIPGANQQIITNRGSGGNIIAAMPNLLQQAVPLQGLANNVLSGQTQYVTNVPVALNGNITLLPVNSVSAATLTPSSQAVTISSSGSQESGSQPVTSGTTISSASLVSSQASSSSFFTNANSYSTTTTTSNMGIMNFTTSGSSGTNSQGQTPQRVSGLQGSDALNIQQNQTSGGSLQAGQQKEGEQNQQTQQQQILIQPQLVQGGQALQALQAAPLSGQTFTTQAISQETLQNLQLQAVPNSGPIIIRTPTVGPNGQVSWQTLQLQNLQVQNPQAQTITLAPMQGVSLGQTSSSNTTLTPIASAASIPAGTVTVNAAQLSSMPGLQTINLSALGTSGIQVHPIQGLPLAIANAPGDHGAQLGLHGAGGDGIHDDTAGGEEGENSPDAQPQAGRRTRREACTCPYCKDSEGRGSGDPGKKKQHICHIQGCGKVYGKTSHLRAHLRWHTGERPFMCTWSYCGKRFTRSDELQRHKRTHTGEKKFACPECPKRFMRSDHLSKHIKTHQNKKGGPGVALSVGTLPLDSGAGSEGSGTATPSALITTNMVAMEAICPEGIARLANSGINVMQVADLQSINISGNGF

Experiment [16] is described as follows: ATG_SREBP_CIS: Attagene CIS-FACTORIAL HepG2 Assay for human Sterol Regulatory Element Binding (SREBP) (AID 2282962). Particulars: HepG2 Attagene cis-factorial SREBP reporter, mRNA; actives raise or lower the signal. In short, it runs like this:
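Endogenous factor activity is measured in HepG2 through multiplexed reporter units under cis-element control. Following a 24 h incubation, reporter transcripts are reverse-transcribed, PCR-amplified and sized by capillary electrophoresis; activity is fitted in both directions relative to DMSO.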

Experiment [17] has as its target Signal transducer and activator of transcription 3 (Homo sapiens) (UniProt P40763). As to the kind of experiment: ATG_STAT3_CIS: Attagene CIS-FACTORIAL HepG2 Assay for human Signal Transducer and Activator of Transcription 3 (STAT3) (AID 2282963). Particulars: HepG2, Attagene cis-factorial STAT3 reporter transcription; actives raise or lower the signal. An outline of the steps: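 Uses human liver HepG2 transiently carrying cis-regulated reporter transcription units. Following 24 h dosing, reporter mRNA induction was detected by RT-PCR and capillary electrophoresis, analysed bidirectionally versus DMSO.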

Experiment [18] can be described thus: ATG_TA_CIS: Attagene CIS-FACTORIAL HepG2 Assay for human TA Basal Promoter (AID 2282964). The note with it: HepG2 Attagene CIS-factorial TA basal promoter reporter; actives raise or lower the signal. In short, it runs like this:
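Steps: transfect HepG2 with MRTUs; dose 24 h; isolate RNA, DNase-treat, reverse-transcribe; PCR and FAM-label reporter cDNA; digest with HpaI 2h at 37 C; run capillary electrophoresis. Activity fitted both directions against DMSO.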

Experiment [19] in a line: ATG_PXRE_CIS: Attagene CIS-FACTORIAL HepG2 Assay for human Pregnane X Receptor Element (PXRE) (AID 2282957). Particulars: HepG2 Attagene CIS-FACTORIAL PXRE reporter, mRNA; actives raise or lower the signal. In short, it runs like this: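 Using HepG2 transfected with multiple reporter transcription units, endogenous factor-driven transcription was scored as reporter mRNA after 24 h exposure.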

Several values for one entry are separate records, joined by “and”; a condition that tells them apart may be missing. Equal entries are not always repeated. Some compounds were tested as several samples or in several runs, with calls that do not always agree. Activity calls are given as the source filed them. The calls were made as follows: active = hit-call score of the fitted dose curve at least 0.9, where 1 is the maximum; inactive = score below 0.9.

Chain of Signal transducer and activator of transcription 3 (Homo sapiens) (P40763 whole entry, looked up): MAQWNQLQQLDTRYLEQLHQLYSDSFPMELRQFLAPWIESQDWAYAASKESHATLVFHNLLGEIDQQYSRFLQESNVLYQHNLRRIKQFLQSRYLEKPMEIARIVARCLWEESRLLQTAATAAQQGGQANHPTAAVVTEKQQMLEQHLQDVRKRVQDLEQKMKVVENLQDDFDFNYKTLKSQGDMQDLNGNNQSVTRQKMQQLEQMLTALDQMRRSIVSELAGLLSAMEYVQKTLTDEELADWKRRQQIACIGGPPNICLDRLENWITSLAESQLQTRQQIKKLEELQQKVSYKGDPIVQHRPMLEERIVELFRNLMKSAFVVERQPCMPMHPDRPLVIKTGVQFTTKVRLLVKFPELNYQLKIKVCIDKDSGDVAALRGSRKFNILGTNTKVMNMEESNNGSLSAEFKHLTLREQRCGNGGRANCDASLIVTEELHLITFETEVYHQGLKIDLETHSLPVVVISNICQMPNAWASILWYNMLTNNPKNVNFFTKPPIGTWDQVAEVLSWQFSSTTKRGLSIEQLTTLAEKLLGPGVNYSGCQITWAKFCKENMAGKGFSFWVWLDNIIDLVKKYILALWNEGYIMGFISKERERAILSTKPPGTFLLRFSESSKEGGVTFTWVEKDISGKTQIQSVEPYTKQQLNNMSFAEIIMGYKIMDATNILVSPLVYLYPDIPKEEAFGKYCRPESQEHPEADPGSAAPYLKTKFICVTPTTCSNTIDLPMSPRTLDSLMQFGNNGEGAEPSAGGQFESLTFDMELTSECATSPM
Chain of Paired box protein Pax-6 (Homo sapiens) (P26367 whole entry, looked up): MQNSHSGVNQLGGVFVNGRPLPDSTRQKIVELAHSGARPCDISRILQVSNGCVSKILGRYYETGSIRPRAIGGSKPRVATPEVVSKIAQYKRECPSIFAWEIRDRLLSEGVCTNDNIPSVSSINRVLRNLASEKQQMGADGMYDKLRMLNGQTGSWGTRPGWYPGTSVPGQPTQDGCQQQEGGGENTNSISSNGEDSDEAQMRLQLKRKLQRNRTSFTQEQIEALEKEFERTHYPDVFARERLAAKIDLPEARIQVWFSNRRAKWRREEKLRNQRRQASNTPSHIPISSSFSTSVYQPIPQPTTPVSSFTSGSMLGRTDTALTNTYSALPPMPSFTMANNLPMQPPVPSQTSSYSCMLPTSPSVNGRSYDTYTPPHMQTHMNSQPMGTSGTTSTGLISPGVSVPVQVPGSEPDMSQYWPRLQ
Chain of Hypoxia-inducible factor 1-alpha (Homo sapiens) (Q16665 whole entry, looked up): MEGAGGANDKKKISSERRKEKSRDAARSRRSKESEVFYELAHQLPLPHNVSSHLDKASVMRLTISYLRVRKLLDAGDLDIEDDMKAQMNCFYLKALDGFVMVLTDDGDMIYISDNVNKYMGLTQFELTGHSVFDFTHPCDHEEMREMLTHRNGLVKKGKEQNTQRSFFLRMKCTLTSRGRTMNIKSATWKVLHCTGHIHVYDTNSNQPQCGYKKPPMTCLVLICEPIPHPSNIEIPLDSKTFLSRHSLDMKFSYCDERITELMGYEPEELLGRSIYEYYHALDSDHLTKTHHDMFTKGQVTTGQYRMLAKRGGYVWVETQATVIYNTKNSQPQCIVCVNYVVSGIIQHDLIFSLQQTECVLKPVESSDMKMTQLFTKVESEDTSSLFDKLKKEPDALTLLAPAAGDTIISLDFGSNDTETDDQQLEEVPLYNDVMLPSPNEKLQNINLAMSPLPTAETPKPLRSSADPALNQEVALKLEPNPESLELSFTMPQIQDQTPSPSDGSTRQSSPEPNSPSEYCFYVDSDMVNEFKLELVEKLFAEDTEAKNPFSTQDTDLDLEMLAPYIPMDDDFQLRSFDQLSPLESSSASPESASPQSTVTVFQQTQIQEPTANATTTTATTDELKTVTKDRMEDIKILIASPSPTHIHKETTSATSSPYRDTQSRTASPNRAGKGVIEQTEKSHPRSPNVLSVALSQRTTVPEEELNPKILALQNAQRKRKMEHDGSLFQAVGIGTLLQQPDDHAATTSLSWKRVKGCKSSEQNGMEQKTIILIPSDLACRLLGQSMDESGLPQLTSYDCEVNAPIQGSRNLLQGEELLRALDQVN
Chain of Heat shock factor protein 1 (Homo sapiens) (Q00613 whole entry, looked up, the tested form may be a part): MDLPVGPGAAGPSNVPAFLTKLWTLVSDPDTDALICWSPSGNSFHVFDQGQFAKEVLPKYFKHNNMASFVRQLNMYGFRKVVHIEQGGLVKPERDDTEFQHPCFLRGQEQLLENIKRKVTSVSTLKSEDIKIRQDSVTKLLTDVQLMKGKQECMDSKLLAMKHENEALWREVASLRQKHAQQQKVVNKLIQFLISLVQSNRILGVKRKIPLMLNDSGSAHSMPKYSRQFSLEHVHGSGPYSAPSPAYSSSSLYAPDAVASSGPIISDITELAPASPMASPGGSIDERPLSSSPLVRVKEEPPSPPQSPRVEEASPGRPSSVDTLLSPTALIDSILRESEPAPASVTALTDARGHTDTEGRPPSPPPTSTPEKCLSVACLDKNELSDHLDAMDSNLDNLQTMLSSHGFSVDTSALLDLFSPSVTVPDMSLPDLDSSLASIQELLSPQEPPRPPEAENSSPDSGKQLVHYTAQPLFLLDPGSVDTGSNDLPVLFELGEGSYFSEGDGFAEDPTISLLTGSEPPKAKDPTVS

For orientation: AC50 means the concentration at which the activity in the assay is half-maximal. Consider `O=C(CC(=O)C(F)(F)C(F)(F)F)C(F)(F)F`, for which the outcome in [1], in experiment [2], in [3], in [4], in experiment [5] and in experiment [6] was inactive. Moreover, the call in experiment [7], in [8], in experiment [9], in [10], in experiment [11] and in [13] was inactive. For the same compound, the call in experiment [14], in experiment [15], in experiment [16], in [17] and in [18] was inactive. Besides, the AC50 in [12] is 51.2 µM (active) and 64 µM (active).

Take `COC(=O)C1CCC(C(=O)OC)CC1` (configuration not stated): the result in experiment [1], in [3], in experiment [4], in [5], in experiment [6] and in [7] was inactive. In addition, the compound was classed as inactive in experiment [8], in experiment [9], in experiment [11], in experiment [12], in experiment [13] and in experiment [14]. Moreover, the compound was classed as inactive in experiment [15], in [16], in experiment [17] and in experiment [18].

With `FC(F)(F)C(F)(F)C(F)(F)C(F)(F)C(F)(F)C(F)(F)C(F)(F)C(F)(F)F`, the result in experiment [1], in [2], in experiment [3], in experiment [4], in experiment [5] and in experiment [6] was inactive. Moreover, the compound was called inactive in experiment [7], in experiment [8], in experiment [9], in [10], in experiment [11] and in [19]. For the same compound, the compound was called inactive in [12], in [13], in [14], in experiment [15], in experiment [16] and in [17]. In experiment [18], the outcome was inactive.

Take `Cc1ccc(S(=O)(=O)NCl)cc1`: the compound was called inactive in [1], in [2], in [3], in experiment [4], in experiment [5] and in [6]. In addition, the compound was called inactive in [7], in experiment [8], in [9], in experiment [11], in experiment [19] and in experiment [14]. In addition, the compound was classed as inactive in [15], in experiment [16], in experiment [17] and in [18]. The AC50 in experiment [19] is 131 µM (active).

As for `CC/C=C\CCOC(C)=O`, the result in experiment [1], in experiment [2], in experiment [3], in [4], in experiment [5] and in experiment [6] was inactive. Further, the outcome in [7], in experiment [8], in [9], in experiment [10], in [11] and in experiment [12] was inactive. Also, the compound was classed as inactive in experiment [13], in experiment [14], in experiment [15], in experiment [16], in experiment [17] and in experiment [18]. In addition, the AC50 in experiment [19] is 70 µM (active).

Turning to `OCC(F)(F)C(F)(F)C(F)(F)C(F)F`, the compound was classed as inactive in [1], in [2], in experiment [3], in experiment [4], in experiment [5] and in experiment [6]. Further, the result in experiment [7], in experiment [8], in [9], in experiment [10], in [11] and in [12] was inactive. Besides, the outcome in experiment [13], in experiment [14], in [15], in experiment [16], in experiment [17] and in experiment [18] was inactive.
